Test results taken from PubChem BioAssay AID597 (National Center for Advancing Translational Sciences (NCATS), 2007).
Out of some 68,000 compounds screened, about 60 (0.09%) were called active. The call rests on the fitted dose curve; in most records, active means well fitted curve in the direction sought with a large enough effect; inconclusive means small, poorly fitted or top-dose-only effect; inactive means flat fitted curve, though single readings scatter. Only a sample is shown.

Assay: qHTS Assay for Epigenetic Modulators; further: % of control where 0% means no effect
Conditions: mouse C127i GFP locus derepression, cytometry, 30 h; series mostly up to 46.1 µM; GFP derepression (activation): at the top concentration
Description: NIH Molecular Libraries Screening Centers Network [MLSCN] NIH Chemical Genomics Center [NCGC] MLSCN Grant: 1 X01 MH079860-01 Assay Provider: Elisabeth D. Martinez, University of Texas SW Medical Center NCGC Assay Overview: The Locus Derepression assay detects the derepression of a GFP reporter that is stably integrated in a region of the genome of murine c127i mammary cells that is presumably silenced. GFP transcription in this construct is controlled by a CMV promoter, which normally is strong and constitutively active. However, this line was selected for lack of constitutive expression of the GFP protein. GFP production can be induced by incubating the cells with histone deacetylase or DNA methyltransferase inhibitors. Compounds that cause derepression of the locus to express GFP are identified by enumerating GFP positive cells using a laser-scanning microplate cytometer. For further details of this screen and follow-up characterization, see R.L. Johnson, W. Huang, A. Jadhav, C.P. Austin, J. Inglese, E.D. Martinez, A Quantitative High-Throughput Screen Identifies Potential Epigenetic Modulators of Gene Expression, Analytical Biochemistry (2008) 375(2):237-48.
NCGC Assay Protocol Summary: Two hundred and fifty cells in 5 uL per well were dispensed into black, clear-bottom 1536-well plates. Twenty-three nL compound was transferred to the assay plate and cells were incubated 30 hours at 37 C. Medium was removed, cells were washed two times with PBS, and GFP-positive cells were enumerated as fluorescent objects between the sizes of 20 to 120 um width and depth using an Acumen Explorer. Keywords: NIH Roadmap, MLSCN, MLI, MLSMR, qHTS, NCGC, qHTS, HDAC, DNMT, HAT, DNA methyltransferases, histone acetyl transferases, histone deacetylases

GFP derepression (activation), inactive:
COc1ccc(CNC(=O)C2CCN(S(=O)(=O)N3CCOCC3)CC2)cc1 4.7%, COc1ccc(C(CC(=O)O)NC(=O)Cc2ccccc2)cc1 (centres undefined) 0.9%, COC(=O)c1ccc(N(CC(=O)NC2CCCC2)C(=O)CNC(=O)c2ccco2)cc1 -1.3%, COc1ccc2[nH]c3c(=O)n(Cc4ccco4)cnc3c2c1 0.4%, CCCSc1nc2c(c(=O)n(C)c(=O)n2C)n1Cc1ccc(C)cc1 4.3%, O=C(CN1CCN(C(=O)c2cccc(F)c2)CC1)Nc1ccccc1F 2.3%, Cc1cc(N(C)C)cc(C)[n+]1[O-] -2.2%, O=C(c1cccc(F)c1)N1CCC2(CCCN(Cc3ccncc3)C2)CC1 0% [at 9.22 µM], O=c1[nH]c(=O)n([C@H]2C[C@H](O)[C@H](CO)O2)cc1Br 0%, Cc1cccc(NC(=O)CSc2nc3c(c(=O)[nH]2)CCC3)c1C 0%, Cc1nn(-c2ccccc2)c2[nH]c(C(F)(F)F)cc(=O)c12 -2.9%, COC(=O)c1cc(C(=O)OC)cc(N2C(=O)CC(N3CCN(c4ccccc4)CC3)C2=O)c1 (centres undefined) 5.1%, CSCCC(NS(=O)(=O)/C=C/c1ccccc1)C(=O)N1CCC(C)CC1 (centres undefined) -1.5%, C=CCc1cccc2cc(C(=O)OCC)c(=O)oc12 0.1%, COC(=O)c1ccc(CSc2ccccc2C)o1 2.1%, CCN(c1ccccc1)S(=O)(=O)c1cccc(C(=O)O)c1 1.2%, COCCn1c(=O)c(-c2cccs2)nc2cnc(N3CCN(C)CC3)nc21 -2.7% [at 9.22 µM], CN(Cc1ccco1)c1ncncc1-c1ccoc1 3.4% [at 9.22 µM], CN/C(=C\[N+](=O)[O-])NCCSCc1csc(CN(C)C)n1 0% [at 20.6 µM], Cc1cccc(Cn2c(N3CCN(c4ccccc4)CC3)nc3c2c(=O)n(C)c(=O)n3C)c1 0%, O=C(c1ccc(=O)[nH]c1)N(Cc1ccco1)C1(C(=O)NC2CCCCC2)CCCCC1 -2.2%, CCCCC(CC)C(=O)Nc1ccc(Cl)cn1 (centres undefined) -1.7%, O=C(Nc1ccccc1)N[C@H]1C[C@H](C(=O)O)Nc2cc(Cl)cc(Cl)c21 0%, CC1(C)CC(=O)c2cc(OCC(=O)NCC3CCCO3)ccc2O1 (centres undefined) -1%, COc1ccccc1CN1CC2(CCN(S(=O)(=O)c3ccccc3)CC2)C1 -2.3% [at 9.22 µM], COc1ccc2[nH]c3cc4c(=O)c5cc(OC)ccc5[nH]c4cc3c(=O)c2c1 1.1% [at 9.22 µM], Oc1c(C(c2ccccn2)N2CCOCC2)ccc2cccnc12 (centres undefined) 1.6%, Cc1ccc(C(c2nnnn2C(C)(C)C)N2CCc3ccccc3C2)cc1 (centres undefined) -2.3%, CCOC(=O)C1(C(F)(F)F)N=C(N(C)C)OC(N(C)C)=N1 0%, CCC[C@H]1C(=O)N2C(N(C)C)=Nc3ccc(C)cc3N2C1=O 1.7% [at 20.6 µM], Cc1cc(N2CCCCC2)nc2ccc(Cc3ccc4nc(N5CCCCC5)cc(C)c4c3)cc12 -2.2% [at 9.22 µM], CCOCC(=O)Nc1cc(OC)c(Cl)cc1OC 0%, COCc1nc2ccccc2n1Cc1ccccc1Br 2.1%, O=C(NC1CCCCC1)n1c(=O)oc2cc(S(=O)(=O)N3CCCCC3)ccc21 -7.3%, COCCn1c(=O)c(-c2cccs2)nc2cncnc21 2.3% [at 9.22 µM], O=C(COC(=O)c1ccc2c(c1)OCCO2)NCc1ccccc1 1.1%, Cc1ccccc1-c1nc(N(C)Cc2ccco2)c2ccccc2n1 -2.9% [at 9.22 µM], COCCn1c(=O)c(-c2ccc(OC)cc2)nc2cnc(Oc3cccc(Cl)c3)nc21 -2.7% [at 9.22 µM], O=c1c(-c2ccc(F)cc2)nc2cnc(N3CCOCC3)nc2n1-c1ccccc1 2.3% [at 9.22 µM], NC(=O)C1(N2CCCCC2)CCN(C(=O)c2ccc(C#Cc3ccccc3)o2)CC1 0.2%, Nc1ccc(-c2nnc(-c3ccc(-c4ccccc4)cc3)o2)cc1 1.6%, COc1ccc(Cl)cc1NC(=O)C1CC(=O)N(c2ccc(F)cc2)C1 (centres undefined) 0%, CC1C(c2ccccc2)=[N+]([O-])C2(CCCC2)N1O (centres undefined) 5%, S=c1c2[nH]cnc2ncn1CCSc1ncnc2nc[nH]c12 3.4% [at 9.22 µM], CN1CCN(c2ncncc2-c2ccc(C(=O)N(C)C)cc2)CC1 -2.3% [at 9.22 µM], CCCCCNC(=O)Cc1ccc(OC)cc1 3.3%, COC(=O)c1ccc(CSc2nncn2C)cc1 15.3%, CC(C)(C)NC(=O)NC(=O)COC(=O)Cn1c(C(F)(F)F)nc2ccccc21 -1.3%, CC(C)[C@H](CO)Nc1nc(Nc2cc(N)cc(Cl)c2)c2ncn(C(C)C)c2n1 -2.5%, C[C@@H](N)[C@@H](C)Cc1ccccc1 0% [at 9.22 µM], Cc1cc(NC(=O)CCC(=O)N(c2ccccc2)C(C(=O)NC2CCCC2)c2ccncc2)no1 (centres undefined) 1%, COc1ccc(C(=O)N2CCC3(CCCN(C(c4ccccc4)c4ccccc4)C3)CC2)cc1 -2.3% [at 9.22 µM], COc1ccc(-c2cc(C(F)(F)F)n3nc(C(=O)N4CCOCC4)c(Cl)c3n2)cc1 0%, O=C(CS(=O)(=O)c1cn(Cc2cccc(F)c2)c2ccccc12)N1CCCCC1 2.3%, O=C(O)c1ccc(COc2c(F)c(F)cc(F)c2F)o1 -2.7%, Cc1ccc(Oc2nc3ccccc3n3c(C)nnc23)cc1 0.5%, CCC(c1nnnn1C1CCCC1)N1CCN(C(=O)c2ccco2)CC1 (centres undefined) -2.3%, O=C(COc1ccc(F)cc1)N(CC1=CCS(=O)(=O)C1)c1ccccc1 -2.7%, Cc1ccc(S(=O)(=O)N2CCC(C(=O)N[C@@H](C)C(=O)NCCc3ccccc3)CC2)cc1 0.4%, O=C(N1CCOCC1)N1CCOCC1 0.3%, CC(C)Cc1nc(N2CCOCC2)c(C#N)c2c1CCC2 -2.2% [at 20.6 µM], CCCCCCCCCCCC(=O)O[C@H](CC(=O)O)C[N+](C)(C)C 1.4%, Cc1noc(C)c1-c1nc(Nc2ccccc2)c2ccccc2n1 -2.9% [at 9.22 µM], O=C(O)c1nn(-c2ccc(Cl)cc2)c2c1C(=O)c1ccccc1C2=O 4.5% [at 9.22 µM]
